# Source: the supplement of paper PMC8728848
# Shown is part of a subset that was picked to be rich in the strongest signals.
# Legend:
# Test in all cases: glycan array binding signal (z-score within array); higher = stronger binding
# Man(a1-6)Man = settings: glycan notation: IUPAC condensed, linker removed
# Outline: (§1)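 Arrays were curated from the Consortium for Functional Glycomics database, 3228 in total, and kept only where the protein sequence was available. Binding is expressed as a within-array Z-score. This score was averaged across arrays of the same protein sequence at different concentrations or buffers and across linkers, and negative values can be read as non-binding.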
# [1] = test system: Neu5Ac(a2-3)Gal(b1-3)GlcNAc; settings: glycan notation: IUPAC condensed, linker removed
# Outline: as §1
# [2] = test system: Neu5Ac(a2-3)Gal(b1-3)GalNAc(b1-3)Gal(a1-4)Gal(b1-4)Glc; settings: glycan notation: IUPAC condensed, linker removed
# Outline: as §1
# [3] = test system: Neu5Ac(a2-3)Gal(b1-3)GalNAc(b1-3)Gal(b1-4)GlcNAc; settings: glycan notation: IUPAC condensed, linker removed
# Outline: as §1
# [4] = test system: Neu5Ac(a2-3)Gal(b1-3)[Fuc(a1-4)]GlcNAc; settings: glycan notation: IUPAC condensed, linker removed
# Outline: as §1
# [5] = test system: Neu5Ac(a2-3)Gal(b1-3)GalNAc(b1-4)[Neu5Ac(a2-3)]Gal(b1-4)Glc; settings: glycan notation: IUPAC condensed, linker removed
# Outline: as §1
# [6] = test system: Neu5Ac(a2-3)Gal(b1-3)GalNAc(b1-4)[Neu5Ac(a2-8)Neu5Ac(a2-3)]Gal(b1-4)Glc; settings: glycan notation: IUPAC condensed, linker removed
# Outline: as §1
# [7] = test system: Neu5Ac(a2-3)Gal(b1-3)GlcNAc(b1-3)Gal(b1-4)GlcNAc; settings: glycan notation: IUPAC condensed, linker removed
# Outline: as §1
# [8] = test system: Neu5Ac(a2-3)Gal(b1-3)GalNAc6S; settings: glycan notation: IUPAC condensed, linker removed
# Outline: as §1
# [9] = test system: Neu5Ac(a2-3)Gal(b1-3)GalNAc; settings: glycan notation: IUPAC condensed, linker removed
# Outline: as §1
# [10] = test system: Neu5Ac(a2-3)Gal(b1-3)[Neu5Ac(a2-3)Gal(b1-4)]GlcNAc; settings: glycan notation: IUPAC condensed, linker removed
# Outline: as §1
# [11] = test system: Neu5Ac(a2-3)Gal(b1-3)GlcNAc(b1-2)Man(a1-3)[Neu5Ac(a2-3)Gal(b1-3)GlcNAc(b1-2)Man(a1-6)]Man(b1-4)GlcNAc(b1-4)GlcNAc; settings: glycan notation: IUPAC condensed, linker removed; mutation: R125K
# Outline: as §1
# [12] = test system: Neu5Ac(a2-3)Gal(b1-3)GlcNAc(b1-2)Man; settings: glycan notation: IUPAC condensed, linker removed
# Outline: as §1
# [13] = test system: Neu5Ac(a2-3)Gal(b1-3)GlcNAc(b1-6)GalNAc; settings: glycan notation: IUPAC condensed, linker removed; mutation: R125K
# Outline: as §1
# [14] = test system: Neu5Ac(a2-3)Gal(b1-3)[GlcNAc(b1-6)]GalNAc; settings: glycan notation: IUPAC condensed, linker removed; mutation: R125K
# Outline: as §1
# [15] = test system: Neu5Ac(a2-3)Gal(b1-3)GlcNAc(b1-2)Man(a1-3)[GlcNAc(b1-4)][Neu5Ac(a2-3)Gal(b1-3)GlcNAc(b1-2)Man(a1-6)]Man(b1-4)GlcNAc(b1-4)GlcNAc; settings: glycan notation: IUPAC condensed, linker removed
# Outline: as §1
# [16] = test system: Neu5Ac(a2-3)Gal(b1-3)GlcNAc(b1-3)GalNAc; settings: glycan notation: IUPAC condensed, linker removed
# Outline: as §1
# [17] = test system: Neu5Ac(a2-3)Gal(b1-3)GlcNAc6S; settings: glycan notation: IUPAC condensed, linker removed
# Outline: as §1
# Chain of Avaren (Actinomycete K97) (chain, as listed by the source): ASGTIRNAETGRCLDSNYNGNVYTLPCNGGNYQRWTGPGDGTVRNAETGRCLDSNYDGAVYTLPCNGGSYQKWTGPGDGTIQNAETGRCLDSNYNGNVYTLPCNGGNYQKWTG
# Chain of Neurocan (Homo sapiens), O14594 (O14594 other isoform, or with tags, fused parts or gaps): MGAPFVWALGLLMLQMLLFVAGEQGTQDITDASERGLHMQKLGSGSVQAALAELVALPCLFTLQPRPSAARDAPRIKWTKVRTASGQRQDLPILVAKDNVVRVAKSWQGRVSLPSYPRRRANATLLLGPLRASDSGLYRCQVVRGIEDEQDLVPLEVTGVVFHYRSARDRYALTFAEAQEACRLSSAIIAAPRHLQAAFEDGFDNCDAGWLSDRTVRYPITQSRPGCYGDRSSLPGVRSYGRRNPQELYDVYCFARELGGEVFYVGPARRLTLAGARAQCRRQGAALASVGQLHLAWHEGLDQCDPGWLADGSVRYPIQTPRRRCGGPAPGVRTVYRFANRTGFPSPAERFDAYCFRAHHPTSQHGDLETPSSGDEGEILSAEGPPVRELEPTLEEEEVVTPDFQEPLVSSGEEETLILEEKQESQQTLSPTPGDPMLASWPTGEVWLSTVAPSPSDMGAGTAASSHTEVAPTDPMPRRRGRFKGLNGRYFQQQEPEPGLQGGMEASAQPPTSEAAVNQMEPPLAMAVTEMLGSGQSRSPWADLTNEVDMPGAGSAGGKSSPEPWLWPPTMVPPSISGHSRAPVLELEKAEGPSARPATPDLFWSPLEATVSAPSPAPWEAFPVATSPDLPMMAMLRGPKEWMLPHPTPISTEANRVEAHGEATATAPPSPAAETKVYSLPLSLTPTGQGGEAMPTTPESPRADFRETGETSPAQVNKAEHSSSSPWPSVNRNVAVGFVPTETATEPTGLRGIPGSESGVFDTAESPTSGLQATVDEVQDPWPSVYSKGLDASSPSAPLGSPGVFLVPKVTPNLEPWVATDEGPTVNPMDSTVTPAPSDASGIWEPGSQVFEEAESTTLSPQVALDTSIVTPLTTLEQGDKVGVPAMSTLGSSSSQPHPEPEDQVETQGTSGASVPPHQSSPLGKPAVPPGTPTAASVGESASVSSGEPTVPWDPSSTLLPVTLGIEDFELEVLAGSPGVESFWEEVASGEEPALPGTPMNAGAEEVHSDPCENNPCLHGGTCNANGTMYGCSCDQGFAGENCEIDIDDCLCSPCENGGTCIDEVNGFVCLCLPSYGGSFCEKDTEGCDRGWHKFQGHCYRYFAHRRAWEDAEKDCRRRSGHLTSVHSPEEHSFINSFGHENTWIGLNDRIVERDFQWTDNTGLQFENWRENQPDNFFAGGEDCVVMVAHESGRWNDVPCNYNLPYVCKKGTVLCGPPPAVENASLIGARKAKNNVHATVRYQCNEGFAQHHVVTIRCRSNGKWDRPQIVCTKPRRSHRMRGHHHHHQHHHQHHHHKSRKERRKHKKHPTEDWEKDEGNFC
# Chain of C3b (Homo sapiens), P01024 (P01024 23-667): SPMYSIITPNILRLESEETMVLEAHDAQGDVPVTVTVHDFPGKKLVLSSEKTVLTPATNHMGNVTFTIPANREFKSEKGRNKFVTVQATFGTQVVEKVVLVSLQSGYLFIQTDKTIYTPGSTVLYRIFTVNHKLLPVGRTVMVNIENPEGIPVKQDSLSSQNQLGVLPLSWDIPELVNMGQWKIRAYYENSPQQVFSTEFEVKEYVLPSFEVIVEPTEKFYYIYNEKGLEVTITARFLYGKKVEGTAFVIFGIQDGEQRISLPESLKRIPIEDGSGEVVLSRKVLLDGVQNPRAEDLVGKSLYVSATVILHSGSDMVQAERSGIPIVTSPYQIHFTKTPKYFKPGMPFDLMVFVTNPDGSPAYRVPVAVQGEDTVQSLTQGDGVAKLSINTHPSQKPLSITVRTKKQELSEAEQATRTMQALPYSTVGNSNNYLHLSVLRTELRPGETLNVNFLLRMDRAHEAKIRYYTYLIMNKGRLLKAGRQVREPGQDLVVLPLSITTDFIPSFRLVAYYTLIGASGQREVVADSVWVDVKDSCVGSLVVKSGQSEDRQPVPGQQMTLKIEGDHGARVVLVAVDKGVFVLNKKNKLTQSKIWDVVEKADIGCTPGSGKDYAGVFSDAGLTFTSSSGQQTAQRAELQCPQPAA
# Chain of wLAT-1A (Homo sapiens), Q01650 (Q01650 whole entry): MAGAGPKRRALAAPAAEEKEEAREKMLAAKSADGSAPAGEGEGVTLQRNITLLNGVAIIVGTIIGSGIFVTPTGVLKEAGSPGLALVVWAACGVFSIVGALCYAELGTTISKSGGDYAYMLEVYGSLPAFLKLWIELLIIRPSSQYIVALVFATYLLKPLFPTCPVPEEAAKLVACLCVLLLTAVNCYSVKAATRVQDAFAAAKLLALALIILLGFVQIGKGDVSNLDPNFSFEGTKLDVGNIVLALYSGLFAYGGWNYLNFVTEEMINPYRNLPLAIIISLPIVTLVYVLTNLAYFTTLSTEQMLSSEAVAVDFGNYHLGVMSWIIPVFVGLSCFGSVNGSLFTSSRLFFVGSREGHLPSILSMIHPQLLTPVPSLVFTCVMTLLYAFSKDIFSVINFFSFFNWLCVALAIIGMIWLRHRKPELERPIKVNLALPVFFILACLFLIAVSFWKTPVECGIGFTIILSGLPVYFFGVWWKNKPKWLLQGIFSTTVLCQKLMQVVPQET
# Chain of Aggrecan (Rattus norvegicus), NP_071526 (chain, as listed by the source): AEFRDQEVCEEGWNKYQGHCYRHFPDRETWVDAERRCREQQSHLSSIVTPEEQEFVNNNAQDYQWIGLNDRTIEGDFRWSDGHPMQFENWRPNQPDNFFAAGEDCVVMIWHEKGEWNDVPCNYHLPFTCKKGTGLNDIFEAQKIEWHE
# Chain of 6RG (Lolium perenne) (chain, as listed by the source): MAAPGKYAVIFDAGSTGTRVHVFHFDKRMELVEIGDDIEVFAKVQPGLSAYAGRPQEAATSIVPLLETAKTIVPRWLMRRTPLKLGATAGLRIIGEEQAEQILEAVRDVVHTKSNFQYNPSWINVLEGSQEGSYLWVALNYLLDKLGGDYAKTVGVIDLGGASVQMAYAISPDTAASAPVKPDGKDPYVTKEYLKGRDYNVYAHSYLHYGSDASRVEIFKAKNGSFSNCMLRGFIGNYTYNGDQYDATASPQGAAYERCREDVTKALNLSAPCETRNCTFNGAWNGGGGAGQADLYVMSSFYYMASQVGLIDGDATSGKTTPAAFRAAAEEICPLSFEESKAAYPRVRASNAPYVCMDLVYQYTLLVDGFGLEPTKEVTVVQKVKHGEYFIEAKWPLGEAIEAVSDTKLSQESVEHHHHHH
# Chain of PILRb (Mus musculus), Q2YSF2 (Q2YSF2 entry or part of it): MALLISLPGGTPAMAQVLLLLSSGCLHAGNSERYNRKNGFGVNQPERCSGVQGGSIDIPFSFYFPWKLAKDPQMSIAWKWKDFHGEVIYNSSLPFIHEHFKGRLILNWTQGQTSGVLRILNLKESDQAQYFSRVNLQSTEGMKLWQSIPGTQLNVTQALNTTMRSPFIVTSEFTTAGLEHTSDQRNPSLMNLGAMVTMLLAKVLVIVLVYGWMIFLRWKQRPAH
# Chain of PILRa (Mus musculus), Q2YSF3 (Q2YSF3 entry or part of it): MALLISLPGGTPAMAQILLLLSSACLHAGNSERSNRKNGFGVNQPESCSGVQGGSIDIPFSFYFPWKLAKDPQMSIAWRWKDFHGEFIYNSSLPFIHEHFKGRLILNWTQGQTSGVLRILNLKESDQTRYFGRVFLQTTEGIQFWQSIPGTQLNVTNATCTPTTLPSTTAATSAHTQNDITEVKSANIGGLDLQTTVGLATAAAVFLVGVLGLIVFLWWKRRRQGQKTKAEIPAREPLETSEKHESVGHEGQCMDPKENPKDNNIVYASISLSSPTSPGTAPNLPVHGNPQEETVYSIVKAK
substance,measurement,setting,value
"wLAT-1A (Homo sapiens), Q01650",glycan array binding signal (z-score),Man(a1-6)Man,0.732
same,glycan array binding signal (z-score),[1],-0.345
"Neurocan (Homo sapiens), O14594",glycan array binding signal (z-score),[2],0.009
same,glycan array binding signal (z-score),[1],2.76
"Aggrecan (Rattus norvegicus), NP_071526",glycan array binding signal (z-score),[3],-0.071
same,glycan array binding signal (z-score),[4],-0.038
Avaren (Actinomycete K97),glycan array binding signal (z-score),[5],-0.124
same,glycan array binding signal (z-score),[6],-0.128
same,glycan array binding signal (z-score),[7],-0.128
6RG (Lolium perenne),glycan array binding signal (z-score),[8],-0.326
"C3b (Homo sapiens), P01024",glycan array binding signal (z-score),[9],-0.754
same,glycan array binding signal (z-score),[10],-0.041
"Siglec-8 (Homo sapiens), Q9NYZ4",glycan array binding signal (z-score),[9]; mutation: R125K,4.65
same,glycan array binding signal (z-score),[11],1.23
same,glycan array binding signal (z-score),[12],1.28
same,glycan array binding signal (z-score),[13],0.063
same,glycan array binding signal (z-score),[1]; mutation: R125K,-0.024
same,glycan array binding signal (z-score),[14],-0.157
MpAFP RI GFP (Marinomonas primoryensis),glycan array binding signal (z-score),[15],-0.323
"PILRb (Mus musculus), Q2YSF2",glycan array binding signal (z-score),[16],-0.463
"PILRa (Mus musculus), Q2YSF3",glycan array binding signal (z-score),[17],-0.412
